This passage reports max response, negative = inhibition and Potency results from PubChem BioAssay AID720504 (National Center for Advancing Translational Sciences (NCATS), 2013).

Screen size: about 360,000 compounds; about 10,000 (2.8%) were called active. About 4% were inconclusive and are not listed. The sample as a whole holds a higher share of actives than the screen did. A number with no mark means an inactive call. Calls follow the shape of the dose curve; as a rule, active = well fitted inhibition curve with a large enough effect; inconclusive = small, poorly fitted or top-dose-only effect; inactive = flat fitted curve, though single readings scatter.
% is scaled to controls: 0 for no effect and ±100 for the full control effect; potency is read from the fitted curve at half-maximal effect.

The target of the assay is Serine/threonine-protein kinase PLK1 (Homo sapiens) (UniProt P53350). The assay is described as follows: qHTS for Inhibitors of PLK1-PDB (polo-like kinase 1 - polo-box domain): Primary Screen. Also: nearly all actives have a fitted effect of over 65% in size. As to max response, negative = inhibition: series mostly up to about 57 µM. The note with it: Plk1 PBD binding of FITC phosphopeptide, fluorescence polarization. A general note: Quantitative high-throughput screening tests each substance at several concentrations.
Chain of Serine/threonine-protein kinase PLK1 (Homo sapiens) (P53350 whole entry, looked up, the tested form may be a part): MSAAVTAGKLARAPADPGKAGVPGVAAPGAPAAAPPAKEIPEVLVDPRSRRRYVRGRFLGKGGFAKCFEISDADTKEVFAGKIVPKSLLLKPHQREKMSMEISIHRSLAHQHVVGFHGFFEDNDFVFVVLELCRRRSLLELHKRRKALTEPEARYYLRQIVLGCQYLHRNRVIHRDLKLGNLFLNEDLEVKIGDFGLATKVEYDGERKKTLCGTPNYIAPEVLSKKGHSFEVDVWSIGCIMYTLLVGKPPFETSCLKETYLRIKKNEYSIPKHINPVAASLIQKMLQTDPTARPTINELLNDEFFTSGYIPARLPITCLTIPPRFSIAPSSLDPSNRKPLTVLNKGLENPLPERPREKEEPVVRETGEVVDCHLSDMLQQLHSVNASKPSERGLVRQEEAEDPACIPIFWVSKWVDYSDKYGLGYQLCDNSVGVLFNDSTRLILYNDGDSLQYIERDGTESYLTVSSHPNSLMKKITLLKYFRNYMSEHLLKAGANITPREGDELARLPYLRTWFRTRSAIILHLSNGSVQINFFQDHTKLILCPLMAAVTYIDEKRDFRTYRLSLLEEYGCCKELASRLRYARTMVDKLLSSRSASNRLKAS
On to `CN(Cc1ccc(F)cc1)C(=O)COc1ccc2ccccc2c1`, for which the max response, negative = inhibition was -5.68%. Same read-out and setting: under `COc1ccc(Cl)cc1-c1cc(C(=O)Nc2cc(OC)c(OC)c(OC)c2)[nH]n1` stands -0.229%. Take `c1ccc(-n2nc3ccccc3n2)cc1`: the Potency was 29.9 µM (active).

As to `CCOC(=O)N1CCN(C(=O)C[C@@H]2C[C@@]3(C(=O)OC)CC(C)(C)CC=C3N(Cc3ccco3)C2=O)CC1`, the max response, negative = inhibition is 2.41%. Still for that read-out and setting: under `CCOc1ccc(NS(=O)(=O)c2ccc(C)c(C(N)=O)c2)cc1` stands 1.44%; under `Cn1cc(CCC(=O)NC2CC2)c2ccccc21`, -19.7%.

As to `CC(C)Cc1ccc(-c2cc3nc(NCc4cccc(Cl)c4)ccn3n2)cc1`, the max response, negative = inhibition is -0.174%. For `COCCCn1c(=O)/c(=C/c2ccccc2OC(C)C)s/c1=C(\C#N)C(=O)Nc1ccc(C(=O)O)cc1`, the max response, negative = inhibition is -29.5%. `O=S(=O)(c1ccc(F)cc1)N1CCN(C(=S)NCc2ccco2)CC1`: the max response, negative = inhibition was -10.7%.

With `O=c1oc2ccccc2cc1-c1cn(-c2ccccc2)c(=S)[nH]1`, the max response, negative = inhibition was -16.2%. The same measure, in the same setting: under `CC1(Cc2cccc(C#N)c2)C(=O)Nc2ccc(-c3cccc(C(F)(F)F)c3)cc21` (centres undefined) stands -6.86%; under `CCc1ccc(OC2(C)CCN(CCOc3ccc(C)cc3)C2)cc1` (centres undefined), 0.495%; under `CCCN(CCC)C(=O)C1c2ccccc2Oc2ccccc21`, -4.59%. Same read-out and setting: the value for `O=C(C1CCN(Cc2ccc(Cl)cc2)CC1)N1CCN(Cc2ccc3c(c2)OCO3)CC1` was 2.77%. Regarding `O=C(CC(CC(=O)c1ccccc1)c1ccco1)c1ccccc1`, the max response, negative = inhibition was 13.6%. On to `COc1ccc(-c2cc3nc(NCCOc4ccccc4)ccn3n2)cc1`, for which the max response, negative = inhibition was -1.91%. Consider `N#Cc1c(N)sc2c1CCN(C(=O)OCc1ccccc1)C2`, for which the Potency was 23.8 µM (active). In the case of `Nc1ncnc2c1ncn2[C@@H]1O[C@H](C(=O)NS(=O)(=O)c2c(Cl)nc3sccn23)[C@@H](O)[C@H]1O`, the max response, negative = inhibition was -12.2%. On the same count and under the same terms, under `COc1ccc(-c2coc3c(C(=O)NC(C)C)cccc23)c(C)c1` stands -1.63%. Same read-out and setting: the value for `CCC(C(=O)Nc1ccc(C(C)C)cc1)c1ccccc1` (centres undefined) was 2.25%; that for `C/C(COc1ccccc1)=N\NC(=O)c1nnn(-c2nonc2N)c1-c1ccc(C)cc1` was -7.46%; that for `CCC(C(=O)Nc1c(C)cccc1C)n1c(-c2cc(C)cs2)nc2ccccc21` (centres undefined) was -9.18%. For `CCOC(=O)C(Sc1ncc(C#N)c(N)n1)C(C)C` (centres undefined), the Potency is 11.9 µM (active).

Regarding `Cc1ccc(F)c(S(=O)(=O)NC(=O)C2(C)CCN2C(=O)c2ccco2)c1` (centres undefined), the max response, negative = inhibition was -2.63%. For `CC(C(=O)NC1CCCC1)N(c1ccc(Oc2ccccc2)cc1)S(C)(=O)=O` (centres undefined), the max response, negative = inhibition was -1.83%.

`Cc1cccc(C)c1-n1nnnc1C1(C)CCC(=O)N1CCOc1ccccc1` (centres undefined): the max response, negative = inhibition is -8.78%.

As for `O=C(CSc1ccccc1)Nc1cccc(S(=O)(=O)N2CCCCC2)c1`, the max response, negative = inhibition was 3.72%. With `COc1ccc(-c2nn(-c3ccccc3)cc2/C=C2/SC(=S)N(CCCC(=O)O)C2=O)c(C)c1`, the Potency is 29.9 µM (active).

`COc1cccc(/C=C2\SC(=S)N(CCCC(=O)N3CCOCC3)C2=O)c1`: the max response, negative = inhibition was -2.08%.

Regarding `CN(C)c1cc(-c2ccc(F)cc2)oc(=O)c1Cl`, the max response, negative = inhibition was -4.6%. Still for that read-out and setting: the value for `O=C(Nc1ccccc1)c1ccccc1Br` was -3.61%. On the same count and under the same terms, under `C=CCC(NC(=O)Cc1ccccc1)C(=O)NCCC` (centres undefined) stands -11.6%; under `Cc1sc2ncn(CC(=O)NCCCC(=O)NCc3ccc(F)cc3)c(=O)c2c1C`, -9.91%; under `COc1cccc(-c2cnc(C(O)c3ccccc3OC)[nH]2)c1` (centres undefined), -12.1%. As for `COc1c(O)ccc2c1CN1CCc3cc4c(cc3C1C2)OCO4` (centres undefined), the Potency is 23.8 µM (active). As to `CCCCN1C(=O)CCC(C(=O)O)C1c1ccc(OC)cc1` (centres undefined), the Potency is 26.7 µM (active).

As for `CC(C)(C)c1ccc(C(=O)CSc2ncn[nH]2)cc1`, the Potency is 20 µM (active).

With `c1ccc2sc(NN=C3CCCC3)nc2c1`, the Potency was 26.7 µM (active). For the compound `CC(=O)Nc1cc(-c2ccc(N3CCN(C)CC3)cc2)cn2c(-c3cccc(C(=O)N(C)C)c3)cnc12`, the max response, negative = inhibition is -2.75%.

For the compound `Fc1ccc(COc2cccc(-c3n[nH]c(=S)o3)c2)cc1`, the Potency is 6.7 µM (active). With `Cn1c(=O)[nH]c(=O)c2c1nc(N(CCO)Cc1ccccc1)n2Cc1ccccc1Cl`, the max response, negative = inhibition is -7.01%.

For `O=C(CNC(=O)c1ccccc1)Oc1ccc([N+](=O)[O-])cc1`, the Potency is 5.32 µM (active). As to `Cc1ccccc1CC1(CO)CCCN(C(=O)c2cc(-c3ccccc3)no2)C1` (centres undefined), the max response, negative = inhibition was -5.7%. The same measure, in the same setting: the value for `CC(=O)c1ccc(-c2cnc3c(NC=O)cc(-c4cccc(NS(C)(=O)=O)c4)cn23)cc1` was 2.12%; that for `CCOC(=O)C1(C)CCCN(C(=O)c2ccc(N(C)C)cc2)C1` (centres undefined) was -5.89%. The same measure, in the same setting: under `CC1(C)OC(=O)C2=C(C[C@@H](C3CCCC3)O[C@@H]2c2ccc(Cl)cc2)O1` stands 2.05%. Take `CCCCc1nnc(NC(=O)CSc2nc(C)cc(=O)[nH]2)s1`: the max response, negative = inhibition was -4.5%. Regarding `CC(OC(=O)C1CC(=O)N(Cc2ccccc2)C1)C(=O)Nc1ccccc1[N+](=O)[O-]` (centres undefined), the max response, negative = inhibition is -3.81%. The same measure, in the same setting: the value for `COC(=O)C[C@@H]1C=C[C@@H](NS(=O)(=O)c2cccc(OC)c2)[C@@H](CO)O1` was -1.82%; that for `O=c1[nH]c(SCc2cccc(F)c2)nc2ccccc12` was -13.9%; that for `C[C@@H]1CN([C@H](C)CO)S(=O)(=O)c2ccc(C#CC3CCCCC3)cc2O[C@H]1CN(C)C(=O)Cc1ccncc1` was 8.88%. `CCC(C)C(CO)NC(=O)/C=C/[C@H]1O[C@@H](n2cnc3c(NC(=O)c4ccccc4)ncnc32)[C@H](O)[C@@H]1O` (some centres undefined): the max response, negative = inhibition was -12%. With `Cc1cccc(C)c1NC(=O)C(c1ccc(C(F)(F)F)cc1)n1c(=O)c(-c2ccco2)nc2ccccc21` (centres undefined), the max response, negative = inhibition is -16.2%.

`Cc1cc(Nc2ccc(C)c(C)c2)n2ncnc2n1`: the max response, negative = inhibition is -12.1%.
